This passage reports inhibition results from ChEMBL document CHEMBL1961873, “Compounds: GSK PKIS; Assays: Nanosyn kinase panel” (2012).

Test [1] has as its target T1, Inhibitor of nuclear factor kappa-B kinase subunit epsilon (Homo sapiens) (UniProt Q14164).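 Note: reported values are averaged percent inhibition figures against human IKKε.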
T1 sequence (whole entry): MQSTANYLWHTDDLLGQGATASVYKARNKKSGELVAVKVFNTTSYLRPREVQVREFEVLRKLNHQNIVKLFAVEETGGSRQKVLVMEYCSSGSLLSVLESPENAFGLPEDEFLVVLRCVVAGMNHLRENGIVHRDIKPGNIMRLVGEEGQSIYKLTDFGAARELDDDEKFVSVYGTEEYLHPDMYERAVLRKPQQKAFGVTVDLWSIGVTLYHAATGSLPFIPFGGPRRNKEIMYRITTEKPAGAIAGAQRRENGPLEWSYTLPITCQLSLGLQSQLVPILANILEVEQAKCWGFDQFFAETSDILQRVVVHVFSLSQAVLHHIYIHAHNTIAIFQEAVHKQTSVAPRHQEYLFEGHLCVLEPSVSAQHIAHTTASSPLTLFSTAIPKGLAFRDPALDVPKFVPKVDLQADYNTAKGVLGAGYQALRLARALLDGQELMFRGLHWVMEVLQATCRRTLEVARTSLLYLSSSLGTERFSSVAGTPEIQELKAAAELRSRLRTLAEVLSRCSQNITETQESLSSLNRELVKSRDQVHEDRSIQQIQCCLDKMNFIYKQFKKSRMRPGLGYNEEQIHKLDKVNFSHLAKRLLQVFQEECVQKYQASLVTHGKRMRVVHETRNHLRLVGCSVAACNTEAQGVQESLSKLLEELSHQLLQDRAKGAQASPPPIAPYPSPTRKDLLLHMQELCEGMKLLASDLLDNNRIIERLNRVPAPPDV
The conditions noted are these: at 1 µM.

Test [2] concerns the target T2, Serine/threonine-protein kinase Nek1 (Homo sapiens) (UniProt Q96PY6).
T2 sequence (whole entry): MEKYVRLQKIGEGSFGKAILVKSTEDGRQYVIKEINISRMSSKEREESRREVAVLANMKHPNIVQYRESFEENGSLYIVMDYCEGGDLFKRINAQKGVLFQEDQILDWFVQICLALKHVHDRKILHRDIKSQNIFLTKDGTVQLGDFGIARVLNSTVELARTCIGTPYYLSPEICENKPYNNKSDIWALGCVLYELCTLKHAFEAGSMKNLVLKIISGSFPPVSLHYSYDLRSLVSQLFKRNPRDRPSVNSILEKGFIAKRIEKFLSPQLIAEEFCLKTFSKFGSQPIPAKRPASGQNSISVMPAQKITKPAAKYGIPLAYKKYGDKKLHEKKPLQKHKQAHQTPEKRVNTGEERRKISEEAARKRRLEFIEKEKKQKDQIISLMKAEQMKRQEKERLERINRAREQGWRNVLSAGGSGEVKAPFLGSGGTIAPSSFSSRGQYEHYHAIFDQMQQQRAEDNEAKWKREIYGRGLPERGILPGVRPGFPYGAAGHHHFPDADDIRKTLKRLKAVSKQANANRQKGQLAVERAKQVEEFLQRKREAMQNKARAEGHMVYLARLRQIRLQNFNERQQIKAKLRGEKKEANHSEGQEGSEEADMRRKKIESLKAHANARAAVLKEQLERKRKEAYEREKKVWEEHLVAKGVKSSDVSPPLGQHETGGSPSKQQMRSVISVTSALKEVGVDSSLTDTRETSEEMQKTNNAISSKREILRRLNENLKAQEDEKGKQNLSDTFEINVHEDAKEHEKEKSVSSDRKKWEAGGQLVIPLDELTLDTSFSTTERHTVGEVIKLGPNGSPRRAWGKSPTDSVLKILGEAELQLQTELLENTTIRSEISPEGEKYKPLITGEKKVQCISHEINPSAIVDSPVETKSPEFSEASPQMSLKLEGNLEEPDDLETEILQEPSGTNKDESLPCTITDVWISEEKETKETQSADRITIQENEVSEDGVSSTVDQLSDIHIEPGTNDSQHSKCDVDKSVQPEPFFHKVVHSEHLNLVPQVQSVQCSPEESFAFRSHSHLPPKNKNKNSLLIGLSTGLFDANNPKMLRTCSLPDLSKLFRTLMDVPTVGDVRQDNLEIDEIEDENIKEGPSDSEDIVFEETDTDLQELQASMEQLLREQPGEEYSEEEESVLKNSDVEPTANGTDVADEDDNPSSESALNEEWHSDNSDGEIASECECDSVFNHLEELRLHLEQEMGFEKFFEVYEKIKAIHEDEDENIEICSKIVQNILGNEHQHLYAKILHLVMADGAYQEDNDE
Conditions: at 0.1 µM.

Test [3] has as its target T2, Serine/threonine-protein kinase Nek1 (Homo sapiens). The conditions noted are these: at 1 µM.
Test [4] concerns the target T3, Serine/threonine-protein kinase Nek2 (Homo sapiens) (UniProt P51955).
T3 sequence (whole entry): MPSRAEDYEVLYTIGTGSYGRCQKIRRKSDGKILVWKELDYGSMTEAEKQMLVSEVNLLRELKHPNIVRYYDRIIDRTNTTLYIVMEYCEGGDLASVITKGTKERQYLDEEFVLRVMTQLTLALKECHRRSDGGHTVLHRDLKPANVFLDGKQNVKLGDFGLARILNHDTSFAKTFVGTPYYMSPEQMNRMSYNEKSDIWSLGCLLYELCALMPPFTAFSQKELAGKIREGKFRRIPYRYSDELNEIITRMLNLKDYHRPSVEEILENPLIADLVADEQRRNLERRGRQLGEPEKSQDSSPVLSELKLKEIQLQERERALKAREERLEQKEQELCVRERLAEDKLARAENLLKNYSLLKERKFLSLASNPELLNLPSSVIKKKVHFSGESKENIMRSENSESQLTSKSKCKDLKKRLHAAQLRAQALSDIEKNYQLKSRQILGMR
The conditions noted are these: at 0.1 µM.

Test [5] addresses T3, Serine/threonine-protein kinase Nek2 (Homo sapiens). The conditions noted are these: at 1 µM.
Test [6] concerns the target Serine/threonine-protein kinase Nek6 (Homo sapiens) (UniProt Q9HC98). The conditions noted are these: at 0.1 µM.
Test [7] has the same target. The conditions noted are these: at 1 µM.
Test [8] has as its target Serine/threonine-protein kinase Nek7 (Homo sapiens) (UniProt Q8TDX7). The conditions noted are these: at 0.1 µM.
Test [9] has the same target. Conditions: at 1 µM.
Test [10] deals with T4, Serine/threonine-protein kinase Nek9 (Homo sapiens) (UniProt Q8TD19).
T4 sequence (whole entry): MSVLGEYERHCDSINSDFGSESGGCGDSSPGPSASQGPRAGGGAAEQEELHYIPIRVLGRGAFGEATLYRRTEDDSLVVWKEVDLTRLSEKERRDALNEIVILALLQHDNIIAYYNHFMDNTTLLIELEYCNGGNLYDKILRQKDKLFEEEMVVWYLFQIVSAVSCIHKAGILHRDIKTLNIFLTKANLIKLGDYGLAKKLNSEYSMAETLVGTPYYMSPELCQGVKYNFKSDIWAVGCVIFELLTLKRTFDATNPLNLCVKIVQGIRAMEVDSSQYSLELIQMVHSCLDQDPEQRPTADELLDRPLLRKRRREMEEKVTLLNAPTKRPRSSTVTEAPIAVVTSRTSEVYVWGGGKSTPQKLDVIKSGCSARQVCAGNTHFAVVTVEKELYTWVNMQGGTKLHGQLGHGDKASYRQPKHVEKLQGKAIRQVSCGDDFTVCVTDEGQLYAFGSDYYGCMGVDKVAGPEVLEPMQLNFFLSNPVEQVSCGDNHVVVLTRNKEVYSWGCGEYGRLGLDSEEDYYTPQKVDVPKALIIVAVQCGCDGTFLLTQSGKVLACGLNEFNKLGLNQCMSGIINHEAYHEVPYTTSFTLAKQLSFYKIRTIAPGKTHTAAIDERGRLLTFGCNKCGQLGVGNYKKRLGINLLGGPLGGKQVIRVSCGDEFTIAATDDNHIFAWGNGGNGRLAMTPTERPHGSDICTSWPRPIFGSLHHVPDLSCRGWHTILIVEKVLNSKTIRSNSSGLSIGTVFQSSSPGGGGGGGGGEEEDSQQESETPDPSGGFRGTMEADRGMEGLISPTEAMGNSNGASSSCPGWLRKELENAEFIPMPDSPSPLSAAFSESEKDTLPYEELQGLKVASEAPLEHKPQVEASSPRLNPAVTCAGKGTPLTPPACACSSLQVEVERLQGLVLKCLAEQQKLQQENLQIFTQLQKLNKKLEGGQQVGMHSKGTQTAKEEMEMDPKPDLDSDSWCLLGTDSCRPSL
Conditions: at 0.1 µM.

Test [11] addresses T4, Serine/threonine-protein kinase Nek9 (Homo sapiens). Conditions: at 1 µM.
The target in test [12] is Serine/threonine-protein kinase PLK1 (Homo sapiens) (UniProt P53350). The conditions noted are these: at 0.1 µM.
Serine/threonine-protein kinase PLK1 (Homo sapiens), sequence (P53350 whole entry): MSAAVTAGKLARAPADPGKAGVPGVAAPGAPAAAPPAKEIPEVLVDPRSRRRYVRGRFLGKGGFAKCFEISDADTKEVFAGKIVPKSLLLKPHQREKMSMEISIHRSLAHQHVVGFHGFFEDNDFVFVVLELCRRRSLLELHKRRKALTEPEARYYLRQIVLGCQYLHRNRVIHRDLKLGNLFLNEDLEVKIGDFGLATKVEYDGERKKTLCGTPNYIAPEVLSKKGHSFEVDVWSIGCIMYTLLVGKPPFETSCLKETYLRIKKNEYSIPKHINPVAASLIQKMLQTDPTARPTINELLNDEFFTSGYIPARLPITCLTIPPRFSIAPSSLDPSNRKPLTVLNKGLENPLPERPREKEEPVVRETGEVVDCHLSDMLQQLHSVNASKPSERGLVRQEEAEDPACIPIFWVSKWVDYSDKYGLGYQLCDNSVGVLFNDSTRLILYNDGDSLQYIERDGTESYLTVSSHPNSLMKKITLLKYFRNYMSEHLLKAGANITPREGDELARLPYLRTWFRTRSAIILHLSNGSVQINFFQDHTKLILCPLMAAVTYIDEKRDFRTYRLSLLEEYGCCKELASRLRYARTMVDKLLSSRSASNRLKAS
Test [13] has the same target. Conditions: at 1 µM.
In test [14] the target is T5, Dual specificity protein kinase TTK (Homo sapiens) (UniProt P33981).
T5 sequence (whole entry): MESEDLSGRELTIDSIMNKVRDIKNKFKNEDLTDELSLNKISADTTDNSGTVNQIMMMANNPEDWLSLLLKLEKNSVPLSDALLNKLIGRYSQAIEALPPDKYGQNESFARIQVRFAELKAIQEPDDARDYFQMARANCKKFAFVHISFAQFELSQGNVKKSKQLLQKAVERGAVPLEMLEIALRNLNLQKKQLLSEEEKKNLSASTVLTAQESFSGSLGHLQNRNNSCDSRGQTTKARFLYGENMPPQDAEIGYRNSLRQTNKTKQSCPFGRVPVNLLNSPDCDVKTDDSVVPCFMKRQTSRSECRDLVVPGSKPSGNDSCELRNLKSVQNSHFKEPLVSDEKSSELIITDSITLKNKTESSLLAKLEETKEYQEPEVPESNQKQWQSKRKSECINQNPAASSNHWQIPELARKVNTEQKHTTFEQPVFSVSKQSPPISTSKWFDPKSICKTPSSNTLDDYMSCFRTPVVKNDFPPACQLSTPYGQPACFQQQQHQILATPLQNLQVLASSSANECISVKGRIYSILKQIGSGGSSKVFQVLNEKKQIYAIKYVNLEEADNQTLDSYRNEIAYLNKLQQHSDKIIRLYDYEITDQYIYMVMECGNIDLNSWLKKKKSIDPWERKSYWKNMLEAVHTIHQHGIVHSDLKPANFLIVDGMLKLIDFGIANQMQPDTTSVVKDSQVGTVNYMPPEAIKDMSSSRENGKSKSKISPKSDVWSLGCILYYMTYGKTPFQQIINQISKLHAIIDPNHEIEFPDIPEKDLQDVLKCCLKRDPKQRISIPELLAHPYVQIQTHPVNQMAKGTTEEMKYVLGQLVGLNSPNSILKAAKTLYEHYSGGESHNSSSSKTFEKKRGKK
Conditions: at 0.1 µM.

The subject of test [15] is T6, Receptor-type tyrosine-protein kinase FLT3 (Homo sapiens), P36888 [D835Y].
T6 sequence (whole entry): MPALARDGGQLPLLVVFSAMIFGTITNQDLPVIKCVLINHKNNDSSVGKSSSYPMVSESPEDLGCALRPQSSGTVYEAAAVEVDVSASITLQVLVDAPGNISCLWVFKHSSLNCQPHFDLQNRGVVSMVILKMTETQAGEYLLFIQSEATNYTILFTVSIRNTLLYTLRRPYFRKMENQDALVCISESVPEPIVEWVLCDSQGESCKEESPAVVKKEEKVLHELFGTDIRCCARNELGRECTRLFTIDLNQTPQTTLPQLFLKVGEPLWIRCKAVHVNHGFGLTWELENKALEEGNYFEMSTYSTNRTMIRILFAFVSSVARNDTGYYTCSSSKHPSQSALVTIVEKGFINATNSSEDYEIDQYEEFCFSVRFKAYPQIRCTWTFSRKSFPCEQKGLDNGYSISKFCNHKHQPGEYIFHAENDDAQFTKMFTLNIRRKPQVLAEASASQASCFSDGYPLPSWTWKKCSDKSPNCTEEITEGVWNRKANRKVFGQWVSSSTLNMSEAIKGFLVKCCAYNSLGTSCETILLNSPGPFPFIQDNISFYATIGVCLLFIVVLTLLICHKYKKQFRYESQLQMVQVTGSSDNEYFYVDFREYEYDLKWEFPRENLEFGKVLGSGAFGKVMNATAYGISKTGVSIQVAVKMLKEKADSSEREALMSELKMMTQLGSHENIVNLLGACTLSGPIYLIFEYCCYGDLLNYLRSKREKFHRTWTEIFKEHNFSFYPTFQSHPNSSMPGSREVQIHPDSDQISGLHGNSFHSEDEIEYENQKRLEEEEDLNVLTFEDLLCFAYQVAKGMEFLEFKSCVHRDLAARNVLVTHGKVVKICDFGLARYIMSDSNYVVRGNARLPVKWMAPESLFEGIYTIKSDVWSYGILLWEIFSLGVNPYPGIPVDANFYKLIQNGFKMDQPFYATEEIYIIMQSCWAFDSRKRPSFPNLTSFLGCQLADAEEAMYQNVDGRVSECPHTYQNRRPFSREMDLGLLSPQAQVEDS
The conditions noted are these: at 1 µM.

For test [16], the target named is Vascular endothelial growth factor receptor 3 (Homo sapiens) (UniProt P35916). The conditions noted are these: at 0.1 µM.
Vascular endothelial growth factor receptor 3 (Homo sapiens), sequence (P35916 whole entry): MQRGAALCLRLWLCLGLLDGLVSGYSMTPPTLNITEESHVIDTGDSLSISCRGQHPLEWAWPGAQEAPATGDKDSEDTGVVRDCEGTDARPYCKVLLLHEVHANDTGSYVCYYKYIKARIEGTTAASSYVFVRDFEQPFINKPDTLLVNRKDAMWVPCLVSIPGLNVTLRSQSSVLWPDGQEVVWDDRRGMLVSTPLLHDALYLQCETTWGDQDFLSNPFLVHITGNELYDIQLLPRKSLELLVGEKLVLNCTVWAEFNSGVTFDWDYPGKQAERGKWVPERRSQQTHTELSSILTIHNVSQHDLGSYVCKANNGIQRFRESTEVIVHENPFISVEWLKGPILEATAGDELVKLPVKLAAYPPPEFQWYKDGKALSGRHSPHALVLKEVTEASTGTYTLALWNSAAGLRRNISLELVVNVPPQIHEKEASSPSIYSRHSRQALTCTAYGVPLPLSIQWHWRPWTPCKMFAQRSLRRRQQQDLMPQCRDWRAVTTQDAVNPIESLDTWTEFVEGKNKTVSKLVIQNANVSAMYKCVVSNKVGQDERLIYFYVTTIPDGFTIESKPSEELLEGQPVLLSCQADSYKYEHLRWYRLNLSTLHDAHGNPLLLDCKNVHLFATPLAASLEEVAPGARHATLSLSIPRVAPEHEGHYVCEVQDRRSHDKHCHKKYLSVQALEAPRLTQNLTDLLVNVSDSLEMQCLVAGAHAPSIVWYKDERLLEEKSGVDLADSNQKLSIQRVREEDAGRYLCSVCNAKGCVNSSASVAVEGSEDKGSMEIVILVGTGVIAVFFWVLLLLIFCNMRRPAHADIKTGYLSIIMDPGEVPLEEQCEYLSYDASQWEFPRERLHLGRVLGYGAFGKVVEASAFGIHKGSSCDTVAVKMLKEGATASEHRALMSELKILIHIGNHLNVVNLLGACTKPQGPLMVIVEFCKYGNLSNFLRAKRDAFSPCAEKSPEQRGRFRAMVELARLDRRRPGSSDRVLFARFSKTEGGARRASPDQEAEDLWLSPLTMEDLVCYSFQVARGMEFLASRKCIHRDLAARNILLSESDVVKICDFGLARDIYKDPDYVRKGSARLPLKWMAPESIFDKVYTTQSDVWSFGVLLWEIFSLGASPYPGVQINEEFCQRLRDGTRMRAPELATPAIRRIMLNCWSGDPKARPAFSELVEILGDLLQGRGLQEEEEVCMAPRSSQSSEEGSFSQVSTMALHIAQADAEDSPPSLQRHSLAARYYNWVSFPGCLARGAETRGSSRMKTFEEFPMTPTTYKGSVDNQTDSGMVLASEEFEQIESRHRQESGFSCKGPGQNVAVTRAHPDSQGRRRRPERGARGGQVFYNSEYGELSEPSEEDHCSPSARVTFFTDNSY
The target is the same in test [17]. Conditions: at 1 µM.
The target in test [18] is Macrophage colony-stimulating factor 1 receptor (Homo sapiens) (UniProt P07333). The conditions noted are these: at 0.1 µM.
Macrophage colony-stimulating factor 1 receptor (Homo sapiens), sequence (P07333 whole entry): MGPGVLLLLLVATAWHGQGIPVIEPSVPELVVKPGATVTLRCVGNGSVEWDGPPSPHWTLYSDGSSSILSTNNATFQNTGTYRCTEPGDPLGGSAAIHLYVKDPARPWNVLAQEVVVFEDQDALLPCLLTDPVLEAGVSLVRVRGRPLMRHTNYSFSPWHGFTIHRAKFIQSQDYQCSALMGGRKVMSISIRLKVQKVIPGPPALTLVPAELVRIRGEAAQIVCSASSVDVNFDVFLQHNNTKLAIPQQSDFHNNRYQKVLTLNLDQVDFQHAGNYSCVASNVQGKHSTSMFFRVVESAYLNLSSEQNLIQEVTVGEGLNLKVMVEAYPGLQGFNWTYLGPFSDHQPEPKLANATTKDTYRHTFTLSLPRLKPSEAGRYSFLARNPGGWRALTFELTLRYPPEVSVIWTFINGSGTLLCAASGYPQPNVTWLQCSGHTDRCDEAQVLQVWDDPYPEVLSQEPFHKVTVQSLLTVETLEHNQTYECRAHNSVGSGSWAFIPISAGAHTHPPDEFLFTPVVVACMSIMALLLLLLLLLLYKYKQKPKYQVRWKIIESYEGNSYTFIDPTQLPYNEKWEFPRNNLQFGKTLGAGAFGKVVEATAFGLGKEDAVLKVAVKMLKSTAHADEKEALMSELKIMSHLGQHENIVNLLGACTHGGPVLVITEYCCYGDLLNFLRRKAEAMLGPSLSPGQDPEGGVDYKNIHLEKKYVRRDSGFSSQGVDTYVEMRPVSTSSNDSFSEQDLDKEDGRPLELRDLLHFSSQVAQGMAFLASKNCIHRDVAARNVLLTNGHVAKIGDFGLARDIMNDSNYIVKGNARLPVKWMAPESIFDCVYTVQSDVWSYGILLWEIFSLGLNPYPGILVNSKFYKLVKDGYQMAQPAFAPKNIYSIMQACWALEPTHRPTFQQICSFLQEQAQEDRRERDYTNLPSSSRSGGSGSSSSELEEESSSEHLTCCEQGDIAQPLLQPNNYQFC
For test [19] the target is unchanged. Conditions: at 1 µM.
Test [20] addresses Tyrosine-protein kinase Fyn (Homo sapiens) (UniProt P06241). Conditions: at 0.1 µM.

Serine/threonine-protein kinase Nek6 (Homo sapiens), sequence (Q9HC98 whole entry): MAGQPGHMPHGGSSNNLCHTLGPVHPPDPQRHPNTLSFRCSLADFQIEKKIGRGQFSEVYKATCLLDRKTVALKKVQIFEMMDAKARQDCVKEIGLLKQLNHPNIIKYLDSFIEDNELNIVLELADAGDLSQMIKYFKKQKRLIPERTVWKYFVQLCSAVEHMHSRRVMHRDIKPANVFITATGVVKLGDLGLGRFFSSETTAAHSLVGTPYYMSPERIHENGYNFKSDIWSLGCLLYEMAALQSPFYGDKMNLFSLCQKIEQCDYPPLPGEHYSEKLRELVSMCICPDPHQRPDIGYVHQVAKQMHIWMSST
Serine/threonine-protein kinase Nek7 (Homo sapiens), sequence (Q8TDX7 whole entry, looked up): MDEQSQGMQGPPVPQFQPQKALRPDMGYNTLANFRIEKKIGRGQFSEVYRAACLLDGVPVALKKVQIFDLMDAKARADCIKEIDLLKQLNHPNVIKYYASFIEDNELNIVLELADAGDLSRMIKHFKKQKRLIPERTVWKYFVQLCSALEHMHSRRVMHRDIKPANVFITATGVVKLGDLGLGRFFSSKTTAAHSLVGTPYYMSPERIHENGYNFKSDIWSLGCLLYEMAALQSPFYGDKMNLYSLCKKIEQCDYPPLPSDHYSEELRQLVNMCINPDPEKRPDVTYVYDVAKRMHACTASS
Tyrosine-protein kinase Fyn (Homo sapiens), sequence (P06241 2-537 limits assumed): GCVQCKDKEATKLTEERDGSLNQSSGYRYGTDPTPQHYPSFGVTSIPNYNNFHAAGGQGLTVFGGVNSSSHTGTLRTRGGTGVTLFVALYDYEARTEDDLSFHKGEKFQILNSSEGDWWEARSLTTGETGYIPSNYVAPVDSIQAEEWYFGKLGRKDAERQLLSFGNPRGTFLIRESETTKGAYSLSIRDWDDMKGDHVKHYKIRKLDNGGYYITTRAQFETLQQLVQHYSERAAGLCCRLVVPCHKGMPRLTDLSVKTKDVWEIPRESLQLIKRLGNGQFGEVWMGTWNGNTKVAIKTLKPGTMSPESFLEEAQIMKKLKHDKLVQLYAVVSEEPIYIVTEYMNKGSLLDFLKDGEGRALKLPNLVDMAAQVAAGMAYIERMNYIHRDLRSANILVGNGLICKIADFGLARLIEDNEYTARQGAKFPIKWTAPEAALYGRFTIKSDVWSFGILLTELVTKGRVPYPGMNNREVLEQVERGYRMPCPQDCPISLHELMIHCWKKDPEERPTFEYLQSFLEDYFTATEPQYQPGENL

As usually defined, the inhibition is the drop in the measured response relative to a control, in per cent. For the compound `CN(C)C(=O)O[C@H]1CN[C@H](C#Cc2cc3ncnc(Nc4ccc(OCc5cccc(F)c5)c(Cl)c4)c3s2)C1`, the inhibition was 4.15% in test [1]; 1.2% in [2]; 3.73% in [3]; 4.44% in test [4]; 5.04% in [5]; 1.81% in test [6]. The inhibition in test [7] is -0.96%; in test [8], 3.6%; in [9], 2.54%; in test [10], 7.4%; in test [11] it was -1.84%; in test [12], 2.9%. In addition, the inhibition in [13] was 2.92%; in test [14] it was 4.75%; in [15], 4.09%; in [16], 2.38%; in [17], 1.19%; in test [18], 10.5%. The inhibition in test [19] is 3.36%; in [20] it was -0.77%.
